This is a sample that favours compounds with a hit; in the whole collection about 10% have one here.
KB-V1 cytotox – KB-V1 MDR subline cytotoxicity | KB-V1 MDR cells viability, CellTiter-Glo, 72 h | Potency, µM (doses to about 46.1 µM), actives largely listed as cytotoxic | 3.4% of 400,000 active | AID 1347076; also: % is scaled to controls: 0 for no effect and ±100 for the full control effect; nearly all actives have a fitted effect of over 60% in size
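KB-V1, DMEM (no phenol red) + 10% FBS; cpd pin-transferred, titration series; 72 h, 37 degrees C; CellTiter-Glo, luminescence. Data normalized, curve-fit.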
MCF10A rerep – DNA re-replication induction in MCF 10a cells; 2.9% of 350,000 active; MCF 10A DNA re-replication, Hoechst nuclear intensity, 48 h; Potency, µM (top dose mostly 46.1 µM), for inactives: at the top dose activity, positive = re-replication, hits mostly activators; also: % of control where 0% means no effect; nearly all actives have a fitted effect of over 50% in size
RORgamma inh – blocks mouse ROR gamma transcriptional activity | P51450 | Drosophila S2 Gal4-RORgamma UAS-luciferase reporter, 20 h | Potency, µM (highest dose often 53.6 µM), without a hit: top-dose activity change, negative = inhibition, hits mostly inhibitors | 5.4% of 310,000 active; also: % is scaled to controls: 0 for no effect and ±100 for the full control effect; nearly all actives have a fitted effect of over 60% in size
Target sequence (P51450 whole entry, looked up, the tested form may be a part): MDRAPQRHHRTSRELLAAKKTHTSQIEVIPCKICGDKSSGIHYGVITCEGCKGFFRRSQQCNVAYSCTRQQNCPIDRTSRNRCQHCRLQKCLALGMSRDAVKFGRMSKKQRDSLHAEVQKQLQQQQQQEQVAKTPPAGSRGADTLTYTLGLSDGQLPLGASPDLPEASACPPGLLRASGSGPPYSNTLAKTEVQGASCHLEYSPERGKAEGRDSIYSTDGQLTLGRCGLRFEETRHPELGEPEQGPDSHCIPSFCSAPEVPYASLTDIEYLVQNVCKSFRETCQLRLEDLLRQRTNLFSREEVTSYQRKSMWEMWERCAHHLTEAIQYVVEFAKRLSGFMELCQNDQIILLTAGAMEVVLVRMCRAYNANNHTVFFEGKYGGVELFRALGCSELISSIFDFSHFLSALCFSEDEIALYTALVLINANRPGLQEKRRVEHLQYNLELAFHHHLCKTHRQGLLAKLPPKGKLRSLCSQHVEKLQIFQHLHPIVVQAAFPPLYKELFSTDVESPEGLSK
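In this cell-based reporter format, copper sulfate (700 uM final) drives Gal4–ROR gamma fusion expression from a metallothionein promoter in Drosophila Schneider cells; compounds preincubated 1 hr, reporter read after 20 hr at ambient temperature.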
SW480 rerep – induces DNA re-replication in SW480 colon adenocarcinoma cells; SW480 DNA re-replication, Hoechst DNA content imaging, 48 h; Potency, µM (titrated, usually from 46.1 µM), inactives show top-dose re-replication activation, usual class: activators; 1.8% of 340,000 active; also: % of control where 0% means no effect; nearly all actives have a fitted effect of over 55% in size
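First, 250 cells per well were seeded. Next, compound or vehicle (23 nL) was pinned in, plates sat 48 hr at 37 C. Finally Hoechst was added for 40 min before fluorescence scanning.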
KB-3-1 tox – KB-3-1 parental cell cytotoxicity; KB-3-1 viability, CellTiter-Glo ATP luminescence, 72 h; Potency, µM (doses to about 46.1 µM), hits mostly cytotoxic; 1.4% of 400,000 active; AID 1347075; also: % is scaled to controls: 0 for no effect and ±100 for the full control effect; nearly all actives have a fitted effect of over 60% in size
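KB-3-1 cells, DMEM (no phenol red) + 10% FBS; compound by pin transfer, 72 h, 37 °C. Readout: CellTiter-Glo luminescence after 10 min. Data normalized, curve-fitted.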
VP16 counter – counter-screen for ROR gamma inhibitors: Gal4-VP16 reporter; Drosophila S2 Gal4-VP16 UAS-luciferase, luminescence, 20 h; AID 2546; Potency, µM (highest dose often 53.6 µM), without a hit: at the highest dose activity, negative = inhibition, hits mostly inhibitors; 3.5% of 310,000 active;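 also: Gal4-VP16 expression switched on by copper sulfate through the metallothionein promoter; % is scaled to controls: 0 for no effect and ±100 for the full control effect; nearly all actives have a fitted effect of over 50% in size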
Numbers without * were called inactive; i = inactive; u = inconclusive; x = not tested or not shown; [ ] = remark or other dose. Calls follow the shape of the dose curve; as a rule, active = well fitted curve in the direction sought with a large enough effect; inconclusive = small, poorly fitted or top-dose-only effect, or another doubt; inactive = no such curve, though single readings can be large; an effect the other way counts as inactive or inconclusive. Potency is read from the fitted curve at half-maximal effect.

SMILES	KB-V1 cytotox	MCF10A rerep	RORgamma inh	SW480 rerep	KB-3-1 tox	VP16 counter
COc1ccc2cc3c(N)nn(C(=O)c4ccccc4Cl)c3nc2c1	u	23%	6%	4.1µM*	u	-10%
Cc1cccc(NC(=S)N(C)C2CCCCC2)c1	i	5%	11µM*	1%	i	18µM*
CC(=O)Oc1ccc(C(=O)Nc2cccc(C(=O)c3ccc(C)c(C)c3)c2)cc1	9.2µM*	u	34%	-6%	16µM*	6%
O=C(CN1C(=O)CC(c2ccccc2)=Nc2ccccc21)Nc1ccc(Br)cc1	i	x	x	x	i	x
COc1ccccc1CN1C(=O)CN(C2CCCC2)C(=O)C1c1ccc(F)cc1 (configuration not stated)	3.7µM*	-7%	6%	18%	i	5%
COc1cccc(-c2cnc3c(NC=O)cc(-c4ccc(OC)cc4OC)cn23)c1	u	x	x	x	0.21µM*	x
CCN(c1ccc(C)c(C)c1)S(=O)(=O)c1ccc2c(c1)CCN2C(=O)CCC(=O)O	i	21µM*	-12%	u	i	-3%
Cc1ccc(NC(=S)NCc2ccc3c(c2)cc(C)n3C)c(C)c1	u	u	1µM*	-81%	u	13µM*
Cc1cc(/C=C2\SC(=S)N(C)C2=O)c(C)n1-c1ccc(O)cc1	u	u	u	u	u	0.63µM*
Cc1ccc(C)c(C(=O)Nc2nc3ccccc3[nH]2)c1	i	17%	-30%	-2%	i	-4%
Cc1ccc(COc2ccc(-c3cc(C(F)(F)F)n4nc(C)cc4n3)cc2)cc1	i	x	x	x	i	x
C=CCOC(=O)c1[nH]c2c(c1C)C(=O)CC(c1ccco1)C2 (configuration not stated)	u	u	u	0.18µM*	u	-10%
O=C(Nc1ccc(N2CCOCC2)c(Cl)c1)c1ccc(F)cc1	15µM*	u	-14%	-7%	i	u
Cc1ccc(N2CCN(C(=O)CCS(=O)(=O)c3cc4c(cc3Cl)NC(=O)CO4)CC2)c(C)c1	i	x	x	x	i	x
O=C(CCCN1C(=O)/C(=C\c2ccccc2)SC1=S)Nc1ccc(O)cc1	u	u	2µM*	u	u	1.8µM*
Cc1ccccc1NC(=O)CSCc1nc(N)nc(Nc2ccccc2C)n1	i	-5%	u	6%	i	5%
Cc1ccccc1C(=O)/C(C#N)=N/Nc1c(C)n(C)n(-c2ccccc2)c1=O	0.46µM*	-4%	8.9µM*	u	i	20µM*
O=C(c1cc(COc2ccc3ncccc3c2)on1)N1CCC[C@H]1CO	x	6%	u	1%	x	5µM*
FC(F)(F)c1nc(=S)c2ccccc2[nH]1	i	u	-32%	-34%	i	0%
COc1ccc2c(c1OC)C(=O)N1c3ccccc3C(=O)OC21 (configuration not stated)	x	x	20%	x	x	11%
O=C(CCCOc1ccccc1)N1CCc2ccccc2C1	i	-3%	u	-11%	i	8%
O=C1/C(=C/c2ccccc2)NC(=S)N1C(c1ccccc1)c1ccccc1	u	u	u	u	u	-7%
O=C(NCc1cccs1)c1ccc2c(c1)N(Cc1ccccc1Cl)C(=O)c1ccccc1S2	i	x	x	x	i	x
CC(=O)CSc1nnc(-c2ccc3c(c2)OCO3)o1	i	-1%	13µM*	-9%	i	16µM*
COc1ccc(N(CC(=O)Nc2cc(Cl)ccc2OC)S(=O)(=O)c2c(C)noc2C)cc1	3.3µM*	u	-14%	u	4.6µM*	-2%
C/C=C(/CCC1NCCc2c1[nH]c1ccccc21)[Si](C)(C)C (configuration not stated)	12µM*	u	x	u	18µM*	x
